Here are results for 19 compounds from PubChem BioAssay (NCI).

The panel holds about 83,000 compounds, 20% with a hit somewhere; the sample as a whole holds those more often.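 Assay: single dose, 48 h. Readout: percent growth (0 = no net growth; negative = cell death). Active: <10.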 Unmarked numbers belong to inactive results. Calls of active or inactive are those of the source.

Among the test systems are SR leukemia; RPMI-8226 leukemia; OVCAR-8 ovarian; OVCAR-5 ovarian; OVCAR-4 ovarian; SK-OV-3 ovarian; OVCAR-3 ovarian; HS 578T breast; NCI/ADR-RES ovarian; IGROV1 ovarian.
Holding throughout (test): NCI-60 one-dose screen, 48 h (100 = growth as untreated, 0 = no growth, -100 = all killed)
Holding throughout (details): 10 µM

Regarding `COC(=O)[C@]12CC[C@@H](C)[C@H](C)[C@@H]1C1=CC[C@@H]3[C@@]4(C)C[C@@H](O)[C@H](O)[C@@](C)(CO)[C@@H]4[C@H](O)C[C@@]3(C)[C@]1(C)CC2`, the growth in the experiment with SR leukemia was -36.5% (active); in the experiment on RPMI-8226 leukemia, -20.7% (active); in the experiment on OVCAR-8 ovarian it was -27.3% (active); with OVCAR-5 ovarian it was -21.6% (active); with OVCAR-4 ovarian, -11% (active); in the experiment with SK-OV-3 ovarian it was -33.1% (active). Moreover, the results for the growth with OVCAR-3 ovarian, with HS 578T breast and with NCI/ADR-RES ovarian were -64.9% (active), -13% (active) and -22.8% (active), respectively.
As for `C=C1C(=O)O[C@H]2[C@H]1CC/C(COC(=O)OCCCCCOC(=O)OC/C1=C/CC[C@@]3(C)O[C@H]3[C@H]3OC(=O)C(=C)[C@@H]3CC1)=C\CC[C@@]1(C)O[C@@H]21`, the growth in the experiment on SR leukemia was -20.1% (active); in the experiment on RPMI-8226 leukemia it was -3.28% (active); in the experiment on OVCAR-8 ovarian, -4.61% (active); with OVCAR-5 ovarian, -36.2% (active); in the experiment on OVCAR-4 ovarian, -43% (active); with SK-OV-3 ovarian, 54.6%. Moreover, the growth in the experiment with OVCAR-3 ovarian is -97.5% (active); with HS 578T breast, 33.8%; with NCI/ADR-RES ovarian, 42.5%.
Regarding `COc1ccc(-c2nsc3c2NC(=O)CC3c2ccc(Cl)cc2)cc1` (stereo unspecified), the growth is 67.8% with SR leukemia; 72.2% in the experiment on RPMI-8226 leukemia; 90.2% in the experiment on OVCAR-8 ovarian; 100% in the experiment with OVCAR-5 ovarian; 99.8% in the experiment with OVCAR-4 ovarian; 86.9% in the experiment with SK-OV-3 ovarian. For the same compound, the growth in the experiment with OVCAR-3 ovarian was 93.2%; in the experiment on HS 578T breast, 95.3%; with NCI/ADR-RES ovarian, 81.1%.
As to `CC(C)c1[nH]nc2c(NCc3ccc(-c4ccccn4)cc3)nc(SCCN)nc12`, the growth is -7.09% (active) with SR leukemia; -16.7% (active) with RPMI-8226 leukemia; 10.9% in the experiment with OVCAR-8 ovarian; 13.6% in the experiment with OVCAR-5 ovarian; -3.8% (active) in the experiment with OVCAR-4 ovarian; 3.32% (active) with SK-OV-3 ovarian. For the same compound, the growth in the experiment with OVCAR-3 ovarian is 5.51% (active); in the experiment on HS 578T breast, 11.1%; in the experiment on NCI/ADR-RES ovarian, 48%.
Take `CN(C)c1ccc2c(c1)OC(N)=C(C#N)C2c1ccc2c(c1)CCCN2C` (stereo unspecified): the growth with SR leukemia is 29.5%; in the experiment on RPMI-8226 leukemia, 34.5%; in the experiment on OVCAR-8 ovarian, 30.9%; in the experiment on OVCAR-5 ovarian it was 78.2%; in the experiment with OVCAR-4 ovarian, 56.3%; with SK-OV-3 ovarian it was 24.4%. Further, the growth was 3.67% (active) with OVCAR-3 ovarian, 20.1% with HS 578T breast and 0.712% (active) in the experiment on NCI/ADR-RES ovarian.
Take `CCn1nc(-c2ccccn2)c2cccnc2c1=S`: the growth in the experiment on SR leukemia is 61.6%; in the experiment on RPMI-8226 leukemia, 55.2%; in the experiment on OVCAR-8 ovarian it was 79.5%; in the experiment with OVCAR-5 ovarian, 97%; in the experiment with OVCAR-4 ovarian, 26.5%; with SK-OV-3 ovarian it was 94.7%. Moreover, the growth was 15.4% in the experiment on OVCAR-3 ovarian, 96.6% in the experiment on HS 578T breast and 91.5% with NCI/ADR-RES ovarian.
For the compound `O=c1oc2cc(OS(=O)(=O)C3CC3)ccc2c2c1CCCCCC2`, the growth is 52.7% in the experiment on SR leukemia; 49.3% with RPMI-8226 leukemia; 82.6% in the experiment on OVCAR-8 ovarian; 100% in the experiment on OVCAR-5 ovarian; 65.3% with OVCAR-4 ovarian; 89.1% in the experiment on SK-OV-3 ovarian. Also, the results for the growth with OVCAR-3 ovarian, in the experiment with HS 578T breast and in the experiment with NCI/ADR-RES ovarian were 68.7%, 106% and 68.4%, respectively.
Turning to `CCCCCC(CCC)COC(=O)c1ccc(OC)cc1` (stereo unspecified), the growth with SR leukemia was 101%; in the experiment on RPMI-8226 leukemia it was 91.8%; with OVCAR-8 ovarian, 96.5%; in the experiment with OVCAR-5 ovarian, 102%; with OVCAR-4 ovarian it was 109%; in the experiment on SK-OV-3 ovarian it was 101%. The growth is 111% in the experiment on OVCAR-3 ovarian, 106% in the experiment on HS 578T breast and 103% in the experiment with NCI/ADR-RES ovarian.
Turning to `COc1ccc(CCc2nc3cc(-c4c(C)noc4C)ccc3n2CCN2CCOCC2)cc1`, the growth with SR leukemia is 39%; with RPMI-8226 leukemia, -5.7% (active); with OVCAR-8 ovarian, 34.6%; with OVCAR-5 ovarian, 49.8%; with OVCAR-4 ovarian it was 30.8%; in the experiment with SK-OV-3 ovarian it was 88.1%. The growth in the experiment on OVCAR-3 ovarian was 3.29% (active); in the experiment with HS 578T breast, 50.2%; in the experiment with NCI/ADR-RES ovarian it was 57.1%.
Consider `CCn1nc(-c2ccc(C(=O)OC)cc2)nc2c(=O)n(C)c(=O)nc1-2`, for which the growth with SR leukemia was 7.67% (active); in the experiment on RPMI-8226 leukemia, 61.2%; in the experiment on OVCAR-8 ovarian it was 45.8%; with OVCAR-5 ovarian, 105%; in the experiment with OVCAR-4 ovarian, 14.1%; in the experiment with SK-OV-3 ovarian it was 9.16% (active). The growth in the experiment on OVCAR-3 ovarian is 25.7%; in the experiment on HS 578T breast, 35.6%; in the experiment on NCI/ADR-RES ovarian, 70%.
With `COc1ccc2c(=O)cc(C(Cl)(Cl)Cl)oc2c1`, the growth is -25.6% (active) in the experiment on SR leukemia; -27.2% (active) with RPMI-8226 leukemia; -1.14% (active) in the experiment with OVCAR-8 ovarian; 16.6% in the experiment on OVCAR-5 ovarian; -12.9% (active) in the experiment on OVCAR-4 ovarian; -7.04% (active) in the experiment on IGROV1 ovarian. Moreover, the results for the growth with OVCAR-3 ovarian, in the experiment with HS 578T breast and in the experiment on NCI/ADR-RES ovarian were -19.7% (active), -13.9% (active) and 10.3%, respectively.
Regarding `C/C=C\COc1cc(C)c(Cl)cc1Cl`, the growth is 107% in the experiment with SR leukemia; 99.7% in the experiment with RPMI-8226 leukemia; 99.4% with OVCAR-8 ovarian; 108% with OVCAR-5 ovarian; 94.7% in the experiment with OVCAR-4 ovarian; 112% in the experiment with SK-OV-3 ovarian. In addition, the growth in the experiment on OVCAR-3 ovarian was 116%; with HS 578T breast, 121%; in the experiment with NCI/ADR-RES ovarian, 115%.
On to `COc1ccc(-c2[nH]ncc2/C=C/c2cc(C(F)(F)F)[nH]c(=O)n2)cc1`, for which the growth in the experiment with SR leukemia is 71.9%; in the experiment on RPMI-8226 leukemia, 96.5%; in the experiment on OVCAR-8 ovarian, 102%; with OVCAR-5 ovarian it was 100%; with OVCAR-4 ovarian it was 93.6%; in the experiment with SK-OV-3 ovarian, 100%. In addition, the growth was 95.1% with OVCAR-3 ovarian, 106% in the experiment on HS 578T breast and 105% with NCI/ADR-RES ovarian.
In the case of `O=C1CC[C@@H](C(=O)N[C@H]2CSSC[C@@H](C(=O)N/C=C/c3ccc(O)cc3)NC(=O)[C@H](Cc3ccccc3)NC(=O)[C@@H]3CCCN3C(=O)[C@@H]3CCCN3C2=O)N1`, the growth was 99.1% with SR leukemia; 96.1% in the experiment on RPMI-8226 leukemia; 100% in the experiment on OVCAR-8 ovarian; 102% with OVCAR-5 ovarian; 112% in the experiment on OVCAR-4 ovarian; 93.2% in the experiment on SK-OV-3 ovarian. Moreover, the figures for the growth with OVCAR-3 ovarian, in the experiment on HS 578T breast and in the experiment on NCI/ADR-RES ovarian were 106%, 94.4% and 97.8%, respectively.
On to `CCCCCCN=C(N)CCCCCCCCCCC(N)=NCCCCCC`, for which the growth in the experiment on SR leukemia is 61.7%; with RPMI-8226 leukemia, 28.8%; with OVCAR-8 ovarian, 21.8%; in the experiment with OVCAR-5 ovarian it was 49.1%; with OVCAR-4 ovarian it was 27.6%; with SK-OV-3 ovarian, 31.3%. For the same compound, the figures for the growth with OVCAR-3 ovarian, in the experiment with HS 578T breast and in the experiment on NCI/ADR-RES ovarian were 20%, 26.6% and 84%, respectively.
Regarding `O=C(CSc1nnc(-c2ccc(Cl)cc2)o1)c1ccccc1`, the growth is 94% in the experiment on SR leukemia; 96.4% in the experiment with RPMI-8226 leukemia; 96.2% with OVCAR-8 ovarian; 97.7% in the experiment with OVCAR-5 ovarian; 112% in the experiment on OVCAR-4 ovarian; 102% with SK-OV-3 ovarian. Moreover, the growth with OVCAR-3 ovarian is 102%; with HS 578T breast, 101%; with NCI/ADR-RES ovarian, 94.9%.
Turning to `CCCCCc1cc[n+](CC(=O)c2ccc(Cl)cc2)cc1`, the growth was 86% in the experiment on SR leukemia; 91.5% in the experiment with RPMI-8226 leukemia; 98.8% in the experiment with OVCAR-8 ovarian; 71.4% with OVCAR-5 ovarian; 96.3% with OVCAR-4 ovarian; 99.1% in the experiment with SK-OV-3 ovarian. In addition, the results for the growth with OVCAR-3 ovarian, with HS 578T breast and in the experiment with NCI/ADR-RES ovarian were 59.8%, 95.9% and 99.7%, respectively.
`Cc1ccc2oc(=O)cc(/C(=C3/C=CC=N3)c3ccc[nH]3)c2c1`: the growth in the experiment with SR leukemia is -9.31% (active); in the experiment with RPMI-8226 leukemia it was -16.9% (active); with OVCAR-8 ovarian, -20.2% (active); in the experiment with OVCAR-5 ovarian, 21.1%; in the experiment on OVCAR-4 ovarian, 28%; in the experiment on SK-OV-3 ovarian, -16% (active). Also, the figures for the growth in the experiment on OVCAR-3 ovarian, in the experiment on HS 578T breast and in the experiment with NCI/ADR-RES ovarian were -23.3% (active), 12.9% and 0.0095% (active), respectively.
Consider `S=c1c2ncccc2c(-c2ccccn2)nn1Cc1ccccn1`, for which the growth in the experiment on SR leukemia is 87.2%; in the experiment on RPMI-8226 leukemia, 97.9%; with OVCAR-8 ovarian, 106%; with OVCAR-5 ovarian it was 111%; with OVCAR-4 ovarian, 97.2%; in the experiment on SK-OV-3 ovarian, 93.5%. Besides, the growth in the experiment on OVCAR-3 ovarian is 115%; with HS 578T breast, 111%; with NCI/ADR-RES ovarian, 103%.
